Many of the other results were omitted from the sample, so hits are more common in it than they were.
Tgondii IFNg = inhibitors of Toxoplasma gondii growth with IFN-gamma; activity change, negative = inhibition, % (concentration not given with the values); Toxoplasma gondii growth in IFN-gamma-treated host cells; active compounds read low; actives 3.8% (n = 69,000); AID 1259416; in the data active means activity change below about -70%, passing the limit was not always enough;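 further: host cells are HeLa cells infected with Toxoplasma gondii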
Active calls of the source: *; ! = not active in a repeat.

SMILES	Tgondii IFNg
CCC(CC)c1nnc(NC(=O)C2CC(=O)N(CCc3c[nH]c4ccc(C)cc34)C2)s1 (centres undefined)	8.4
CCc1nc(-c2noc3ccc(C(=O)N(C)CCOC)cc23)co1	112.7
CCS(=O)(=O)N1CCC2(CC1)OC(=O)C(C)=C2C(=O)NCc1ccc(F)cc1	10.4
N=C(N=C(N)N)N1CCOCC1	11.1
c1cncc(OCC2CC3(CCN(Cc4ccco4)CC3)CO2)c1 (centres undefined)	28.6
COc1ccc(Cl)cc1NC(=O)N1CCC2(CC1)Nc1cc(F)ccc1-n1cccc12	15.6
CC(=O)Nc1ccccc1	-13.9
CCc1ccc(S(=O)(=O)N2CCC3(CC2)Nc2ccc(Cl)cc2-n2cccc23)cc1	11.6
Cc1nc(C(F)(F)F)nc(-c2ccc(S(C)(=O)=O)cc2)c1C	1.8
Cc1cnn(Cc2nc(-c3ccc(NC(=O)c4c(F)cccc4Cl)cc3)oc2C)c1	-53.7
CCSc1ccc2c(c1)N(CCCN1CCN(C)CC1)c1ccccc1S2	-78.0*
CCSc1nc(CC(=O)NCCc2n[nH]c3c2CCCC3)cs1	-8.1
Cc1ccc(CN2C[C@@H]3c4nc(N5CCCC(C)C5)ncc4CS(=O)(=O)[C@H]3C2)cc1 (some centres undefined)	169.9
COc1ccc(C2CCCN2C(=O)c2cc(C(C)C)on2)cc1OC (centres undefined)	-0.5
c1cncc(OC2CCN(Cc3nc(-c4cnccn4)no3)CC2)c1	-3.2
CC(C)c1cc(N2CCOC(C(F)(F)F)C2)nc(C(F)(F)F)n1 (centres undefined)	-81.3*
COc1ccc(NC2CCCN(C(=O)COc3ccc4c(c3)OCO4)C2)cc1 (centres undefined)	-7.8
COc1cccc(-c2nc3c(s2)CN(C(=O)Nc2ccccc2C)CC3)c1	25.4
O=C(O)C1CC(N2CCCC2)CCN1C(=O)c1ccsc1 (centres undefined)	-7.3
CCN(Cc1ccccc1)C(=O)CCN1CCOC(C(F)(F)F)C1 (centres undefined)	-6.4
O=C(NC1CCCC1)N1CC[C@H]2CN(Cc3ccc(Cl)cc3)S(=O)(=O)[C@@H]2CC1	-89.3*
CCOCC1CN(C(=O)Cc2ccsc2)Cc2ccnn2C1 (centres undefined)	7.6
O=C(O)c1cc(-c2ccccc2)c(C(F)(F)F)s1	18.8
CN(C)c1ccc(CNC(=O)Cn2ncc3c(N4CCCCC4)ncnc32)cc1	31.2
CCCCCCCCCc1nc2c(=O)n(C)c3ccccc3c2o1	4.5
SMILES	Tgondii IFNg
CN(C)CCCN1c2ccccc2Sc2ccc(C(F)(F)F)cc21	-89.3*!
Cn1c(=O)c2[nH]cnc2n(C)c1=O	111.7
CCc1noc(C(C)n2ccnc2-c2cnc(-c3ccco3)nc2)n1 (centres undefined)	-5.8
CN(C)CC/C=C1/c2ccccc2Sc2ccc(Cl)cc21	-62.0
Cc1ccccc1C1CCCN1C(=O)Cn1nc(C(F)(F)F)cc1C (centres undefined)	164.6
COc1ccc(-c2nc(Cc3noc(Cc4cccc(F)c4)n3)c(C)o2)cc1	58.8
CCC(=O)Nc1cccc(Oc2nc(Nc3ccc(N4CCN(C)CC4)cc3OC)ncc2Cl)c1	-18.7
C[C@]12CCC3c4ccc(OS(=O)(=O)O)cc4CCC3C1CCC2=O (some centres undefined)	17.4
O=C(NC1CCC2(CCC(=O)N2CC2CC2)CC1)c1ccoc1 (centres undefined)	-22.7
COc1ccccc1-c1nc(CN(C)S(=O)(=O)c2ccc(C)c(C)c2)c(C)o1	-43.7
COC1CCCC(C(=O)N2CCC3(CC2)C(=O)Nc2ccc(-c4cccc(F)c4)cc23)C1 (centres undefined)	10.6
S=c1[nH]nc(-c2ccncc2)n1-c1cccc(Cl)c1	14.7
COc1ccccc1C(=O)N1CCc2c([nH]c3ccccc23)C1c1ccccc1 (centres undefined)	57.9
FC(F)(F)c1sc(-c2nnc(-c3ccc(Cl)cc3Cl)o2)cc1-c1ccccc1	42.3
O=C(O)CN1CCC2(CC1)C(=O)N(CC1CC1)C2c1ccccc1 (centres undefined)	-1.2
Cc1[nH]cnc1-c1nccn1CC1Cc2ccccc2CN1C (centres undefined)	-0.9
CC1CCCN(C(=O)c2nc(-c3ccc(Cl)cc3)n3c2CCCCC3)C1 (centres undefined)	-96.6*
C=CCNc1ccccc1C(=O)N1CCC(C(C)COC)CC1 (centres undefined)	-48.7
C=CCNc1ccc(C(=O)N2CCN(C(=O)c3ccccc3)CC2)cc1	1.3
Cc1cc(F)ccc1NC(=O)c1c(O)c2cccnc2n(-c2cccc(F)c2)c1=O	-91.0*
O=c1cc(Nc2cccc(C(F)(F)F)c2)nc[nH]1	-102.8*
COc1ccc(Cn2c(-c3ccncc3)n[nH]c2=O)cc1	-3.8
Cc1oc(-c2ccccc2)nc1CN(c1ccccc1)S(=O)(=O)c1cccs1	2.7
O=C(c1ccc(CN2CCS(=O)(=O)CC2)cc1)N1C[C@H]2CC=CC[C@H]2C1	5.2
CCOc1ccc(S(=O)(=O)N(C)Cc2nc(-c3ccc(C)cc3)oc2C)cc1	3.0
COc1ccc(S(=O)(=O)N2CCc3nc(-c4ccc(C)cc4)sc3C2)cc1OC	16.5
COCCC(=O)c1cc2ccc(-c3ccc(C(F)(F)F)cc3)cn2c1-c1cocn1	21.3

Source: PubChem
